This is a sample that favours compounds with a hit; in the whole collection about 4.8% have one here.
S2 tox: cell viability loss in ATXN counter-screen; S2 cells (HEK-293 line with an ATXN2-luciferase reporter) viability, CellTiter-Fluor protease fluorescence, 24 h; Potency, µM (top dose mostly 56.7 µM), hits mostly cytotoxic; hit rate 0.49% among 400,000; AID 651635; further: nearly all actives have a fitted effect of over 40% in size
HepG2 tox: counter-screen for TGF-b inhibitors: cytotoxicity in HepG2 cells. Potency, µM (series often up to 46.1 µM), hits mostly cytotoxic. hit rate 0.76% among 410,000. AID 588856. HepG2 CAGA-GFP viability, ATP luminescence, 18 h
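HepG2 CAGA-GFP cells (1000/well, DMEM with 1% FBS) received compound, then TGF-beta at 500 pg/mL final, and were incubated 18 hours at 37 degrees C. Viability was read by CellTiter-Glo luminescence. Media-only wells were set as complete cell-killing and DMSO as no toxicity.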
D3 antag: D3 dopamine receptor (human) antagonism | P35462 | D3R cells, DiscoveRx beta-arrestin luminescence, antagonist mode; hits give low values | max response, negative = inhibition, % | hit rate 2.5% among 360,000 | AID 652054; in the data active means max response below about -50%; inconclusive means no clear call, values can overlap the other calls
Target sequence (P35462 whole entry, looked up): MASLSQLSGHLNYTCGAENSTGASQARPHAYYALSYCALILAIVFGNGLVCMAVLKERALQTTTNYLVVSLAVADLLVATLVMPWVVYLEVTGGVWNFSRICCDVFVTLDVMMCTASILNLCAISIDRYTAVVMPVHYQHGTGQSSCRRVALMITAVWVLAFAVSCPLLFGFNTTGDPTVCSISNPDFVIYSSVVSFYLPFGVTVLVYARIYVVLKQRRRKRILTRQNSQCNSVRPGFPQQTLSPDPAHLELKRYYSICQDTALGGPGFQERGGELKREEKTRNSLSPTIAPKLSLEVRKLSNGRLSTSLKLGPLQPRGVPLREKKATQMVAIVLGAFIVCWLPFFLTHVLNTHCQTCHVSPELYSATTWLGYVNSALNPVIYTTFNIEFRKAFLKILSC
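Cells plated overnight at 1500 cells/well, then exposed to library compounds with dopamine controls for 90 minutes at 37 degrees C. DiscoveRx reagent added for 30–60 minutes at room temperature; luminescence read, quantitative HTS format.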
D3 ag: agonists of human D3 dopamine receptor. P35462. D3R DiscoveRx beta-arrestin cells, luminescence, 90 min. hit rate 0.58% among 410,000. max activation, %; in the data active means max activation above about 30%
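Agonist-mode cell screen: cells plated at 1500/well and incubated overnight at 37 °C, then exposed to library compounds for 90 min at 37 °C. Detection reagent was added for 30–60 min at room temperature, and luminescence was read.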
ATXN2 expr inh: ATXN2 expression inhibition; HEK-293 ATXN2-luciferase reporter, luminescence, 24 h; Potency, µM (top dose mostly 57 µM), usual class: inhibitors; hit rate 0.72% among 360,000; AID 1745845; further: nearly all actives have a fitted effect of over 55% in size
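ATXN2-luciferase reporter cells (luciferase flanked by upstream and downstream ATXN2 gene portions) were treated 24 h at 37 °C with compounds at up to 57 uM. SteadyGlo luminescence gave expression; GF-AFC fluorescence gave viability.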
TGFb SMAD3 inh: TGF-b pathway inhibition | HepG2 CAGA-GFP TGF-b/SMAD3 reporter, GFP fluorescence, 18 h; TGF-beta stimulated, 500 pg/mL final | Potency, µM (series often up to 46.1 µM), most hits filed as inhibitors | hit rate 1.2% among 410,000 | AID 588855; further: nearly all actives have a fitted effect of over 65% in size
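First, reporter cells (HEPG2 CAGA-GFP) rested 2 h at 37 degrees C. Next, compounds were pinned in and TGF-beta added to 500 pg/mL final. After 18 h, GFP was imaged per cell and summed per well.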
Hits are given with their value; – = inactive; ? = inconclusive; · = not tested or not shown; ! = repeats disagree. Unless noted, the call rests on the fitted dose curve; in most records, active means well fitted curve in the direction sought with a large enough effect; inconclusive means small, poorly fitted or top-dose-only effect, or another doubt; inactive means no such curve, though single readings can be large; an effect the other way counts as inactive or inconclusive.

SMILES	S2 tox	HepG2 tox	D3 antag	D3 ag	ATXN2 expr inh	TGFb SMAD3 inh
CN(CCOc1ccc(Cl)cc1)Cc1cccc(S(=O)(=O)N(C)C)c1	–	–	–	47	–	–
Cc1cc2nc3c(nc2cc1C)C1(C(=O)O)CCC3(C)C1(C)C (configuration not stated)	–	–	–	–	–	–
N/C(=C\C(=O)c1cc(Cl)ccc1O)C(Cl)(Cl)Cl	?	–	?	–	20µM	10µM
C=C1[C@@H](O)[C@H](CC(C)C)N(Cc2ccccc2Br)S1(=O)=O	·	10µM	–	–	–	8.91µM
COC(=O)c1ccc(-n2c(C)cc(C(=O)CCl)c2C)cc1	30µM	13µM	?	–	15µM	20µM
O=C(NC(Cc1ccccc1)C(=O)O)C1CCN(S(=O)(=O)c2cccc(C(F)(F)F)c2)CC1 (configuration not stated)	–	–	–	–	–	–
COc1ccc(Cl)cc1C(=O)CSc1nnnn1C1CCCC1	–	–	–	–	–	–
Cc1noc(C)c1CC(=O)N1CCOc2c(cc(-c3nc4ccccc4s3)cc2OC2CCOC2)C1 (configuration not stated)	–	·	·	·	·	·
NC(N)=N/N=C/c1ccc(OCc2ccccc2)cc1	?	13µM	–	–	?	?
O=C(NNC(=S)Nc1cccc(C(F)(F)F)c1)c1ccccc1Cl	–	–	–	–	?	14µM
COc1ccc(CNC(=O)C(=O)NCC(c2cccs2)S(=O)(=O)c2cccs2)cc1 (configuration not stated)	–	–	·	–	–	–
C/C(=N\Nc1ccc([N+](=O)[O-])cc1)c1ccc(C#N)cc1	–	–	–	–	–	–
Cc1cccc(C(=O)NCc2nc(-c3ccccc3NC(=O)C3CCCO3)oc2C)c1 (configuration not stated)	–	·	·	·	·	·
COc1ccc(-c2nc(CN3CCN(c4ccccc4OC)CC3)c(C)o2)cc1	–	–	-70.9	–	–	–
C(=C\c1cnc2ccccc2n1)/c1ccc2c(c1)OCO2	·	–	·	·	·	–
C/C(=C\C(=O)c1ccccc1)Nc1ccc(Cl)c(Br)c1	?	–	-55	–	–	–
CCOC(=O)c1cc(C)sc1NC(=S)Nc1ccccc1	–	–	–	–	–	–
c1ccc(-c2nnc(CN3CCN(c4ccccn4)CC3)o2)cc1	–	–	·	98	–	–
Cc1nc(NC(=O)c2cc3c(s2)CCCCC3)sc1C(=O)N(C)C	?	–	–	–	–	–
CC1CCN(CC(O)COc2ccc(OCC(O)CN3CCC(C)CC3)cc2)CC1 (configuration not stated)	?	–	–	–	·	–
CCS(=O)(=O)Nc1cc(C(=O)N2CCC[C@H]2CO)c2c(c1)nc(-c1ccccc1)n2C	–	·	·	·	·	·
COc1ccc(C(CCNCc2ccc(OC(C)C)cc2)c2ccccc2OC)cc1 (configuration not stated)	14.1µM	11.2µM	–	–	·	14.1µM
O=C(Cn1[nH]c(=O)c2ccccc2c1=O)NC1CCN(Cc2ccccc2)CC1	?	–	-72	–	–	–
COc1ccc(Cl)cc1NC(=O)CSc1nc(-c2ccccc2)c2ccccc2n1	·	–	·	–	·	–
CCCOc1ccc(-c2nc(N3CCN(C)CC3)c3ccccc3n2)cc1	–	–	-58.8	–	–	?
SMILES	S2 tox	HepG2 tox	D3 antag	D3 ag	ATXN2 expr inh	TGFb SMAD3 inh
COC(=O)c1c(OCc2ccccc2)cc(=O)n2c1CCN(Cc1cccc(C)n1)CC2	–	·	·	·	·	·
Cc1ccc(NC(=O)c2ccc(NCCN)c([N+](=O)[O-])c2)cc1Cl	–	17.8µM	–	–	–	?
S=C1NC[C@H](c2ccccc2)N1CCCCC1CCCCC1	?	11µM	–	–	?	18µM
S=C1NC[C@H](CC2CCCCC2)N1CC1CCCCC1	18µM	–	?	–	32µM	?
O=C(NC1CCN(Cc2ccccc2)CC1)c1cccc(S(=O)(=O)Nc2cc(C(F)(F)F)ccc2Cl)c1	–	–	?	–	–	–
N#C/C(=C/c1ccc(-c2ccc([N+](=O)[O-])cc2)o1)C(=O)Nc1nc(-c2cccs2)cs1	–	–	?	–	–	–
COc1ccc(C=C(C(=O)c2ccccc2)C(=O)c2ccccc2)cc1	–	11µM	–	–	–	?
Cc1cccc(NC2=C/C(=N/S(=O)(=O)c3cccs3)c3ccccc3C2=O)c1	?	–	-93	–	?	?
Cc1ccc(S(=O)(=O)c2nc(-c3ccccc3Cl)oc2NCCCN2CCOCC2)cc1	–	–	-53.3	–	–	–
COC(=O)[C@@H]1CCCN1Cc1ccc2c(c1)CN(Cc1cccn1-c1ccc(Cl)cn1)CCO2	–	·	·	·	·	·
COC(=O)c1ccccc1NC(=O)c1nc(S(=O)(=O)Cc2cccc(C)c2)ncc1Cl	·	–	·	–	·	–
COc1ccc(CCNC(=O)C2CCCN(c3nc4c(C)cc(C)cc4s3)C2)cc1OC (configuration not stated)	·	–	·	–	·	–
O=C(Cn1nnc(-c2ccc(CN3CCOCC3)cc2)n1)N(c1ccccc1)c1ccccc1	–	–	–	–	–	–
O=C(CCCCCN1C(=O)CCC1=O)Nc1ncn[nH]1	?	–	-53	–	–	?
Fc1ccc(N2CCN(C3CCC(c4ccccc4)CC3)CC2)cc1 (configuration not stated)	?	–	-82	–	–	?
CC(=O)c1ccc(N2CCN(C(=O)c3cc4cc5cc(C)ccc5nc4s3)CC2)cc1	–	–	·	–	–	–
Cc1cccc(C)c1OCC(O)CN1CCN(c2ccccn2)CC1 (configuration not stated)	–	–	–	59	–	?
COc1ccc(Cl)cc1C(=O)C1CCCN(Cc2cnc(N3CCOCC3)s2)C1 (configuration not stated)	?	–	-79	–	–	–
COc1ccc(-c2c3c(=O)n(C)c(=O)n(C)c3c3c(-c4ccccc4)nc4ccccc4n23)cc1	–	–	·	–	–	–
Fc1ccc(N2CCN(Cc3nnc(-c4ccccc4Cl)o3)CC2)cc1	–	–	·	–	–	–
O=C(CCCN1C(=O)/C(=C\c2cccs2)SC1=S)Nc1ccc(C(=O)O)cc1	–	–	–	–	–	–
CC1=C(C(=O)Nc2cccnc2)C(c2ccccc2)n2nc(SCc3ccccc3F)nc2N1 (configuration not stated)	–	–	·	–	?	–
Cn1c(/C(C#N)=C(\O)c2cccc(F)c2)nc2ccccc21	–	–	-51	–	–	–
COC(=O)c1c(-c2cccs2)csc1NC(=O)c1cc(OC)c(OC)c(OC)c1	·	–	·	36	·	–
O=C(/C=C/c1ccccc1)c1cc(Br)ccc(=O)c1O	?	–	–	–	20µM	16µM
COc1cc(-c2nn3c(COc4ccccc4)nnc3s2)cc(OC)c1OC	–	–	–	–	–	–
Clc1ccc(-n2cccc2CN2CCOc3ccc(CN4CCOCC4)cc3C2)nc1	–	·	·	·	·	·

Screens deposited in PubChem BioAssay by National Center for Advancing Translational Sciences (NCATS).
